This passage reports Potency, outcome and PLD induction results from PubChem BioAssay (Tox21).

The nature of assay [1]: qHTS assay to identify small molecule antagonists of the estrogen receptor alpha (ER-alpha) signaling pathway using the BG1 cell line in the presence of 0.1 nM 17-beta-estradiol - cell viability counter screen (AID 1259241). Further: nearly all actives have a fitted effect of over 40% in size. In outline: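 Cytotoxicity counter-screen: live-cell protease activity measured by fluorescence (30 min reagent step) in the same wells. Cells were VM7Luc4E2 with endogenous ER-alpha and ERE-driven luciferase, treated 22 hr at 37C alongside 0.1 nM 17beta-estradiol final.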
(In general: qHTS replaces the single test concentration by a dilution series.)

The nature of assay [2]: qHTS assay to identify small molecule antagonists of the androgen receptor (AR) signaling pathway using the MDA cell line in the presence of 0.5 nM R1881 - cell viability counter screen (AID 1259242). Further: nearly all actives have a fitted effect of over 45% in size. The method in brief:
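MDA-kb2 cells (MMTV-luciferase, AR/GR responsive) were treated with compounds plus 0.5 nM R1881 (final) for 16 hr at 37C, 0% CO2. Viability was then read in the same wells as live-cell protease fluorescence (CellTiter-Fluor, 30 min).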

The target of assay [3] is Estrogen receptor (Homo sapiens) (UniProt P03372). The experiment in a line: qHTS assay to identify small molecule antagonists of the estrogen receptor alpha (ER-alpha) signaling pathway using the BG1 cell line in the presence of 0.1 nM 17-beta-estradiol (AID 1259244). Further: nearly all actives have a fitted effect of over 50% in size. Further: potency means the concentration at half of the fitted maximal effect. In outline: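 VM7Luc4E2 cells (endogenous full-length ER-alpha, 4×ERE-luciferase), kept 5 days in phenol red-free, charcoal-stripped FBS medium; 4,000 cells/well. Compounds added with 0.1 nM (final) 17beta-estradiol, 22 hr at 37C; luminescence read with ONE-Glo after 30 min.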
Estrogen receptor (Homo sapiens), sequence (P03372 whole entry, looked up): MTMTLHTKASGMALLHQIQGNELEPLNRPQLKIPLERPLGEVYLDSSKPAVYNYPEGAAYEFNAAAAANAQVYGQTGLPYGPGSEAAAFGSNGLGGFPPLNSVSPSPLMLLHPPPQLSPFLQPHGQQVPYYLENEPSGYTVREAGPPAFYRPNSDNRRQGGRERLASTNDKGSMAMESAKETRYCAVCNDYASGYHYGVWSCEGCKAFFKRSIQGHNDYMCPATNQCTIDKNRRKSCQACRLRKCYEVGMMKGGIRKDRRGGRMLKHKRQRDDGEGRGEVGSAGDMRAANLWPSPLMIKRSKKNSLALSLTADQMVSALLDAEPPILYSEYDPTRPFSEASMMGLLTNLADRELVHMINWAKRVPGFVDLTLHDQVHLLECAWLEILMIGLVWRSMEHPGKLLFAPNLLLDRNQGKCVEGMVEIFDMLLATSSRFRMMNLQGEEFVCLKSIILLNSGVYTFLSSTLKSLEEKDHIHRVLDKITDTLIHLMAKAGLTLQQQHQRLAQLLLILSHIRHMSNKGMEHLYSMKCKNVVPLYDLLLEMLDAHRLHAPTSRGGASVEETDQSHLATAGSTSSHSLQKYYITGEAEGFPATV

Assay [4] is described as follows: qHTS assay to identify small molecule phospholipidosis (PLD) inducers (AID 1259344; active means well fitted curve in the direction sought with a large enough effect; an effect the other way counts as inactive or inconclusive). The method in brief:
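Quantitative HTS in HepG2: compound plus LipidTOX Red dye for 24 h, paraformaldehyde fixation with Hoechst 33342, widefield high-content imaging; amiodarone as positive and DMSO as negative control.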

Assay [5] can be described thus: qHTS assay to identify small molecule HDAC inhibitors (AID 1259364). Further: top concentration of the series differs between compounds; nearly all actives have a fitted effect of over 45% in size. In outline:
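Wild-type HCT-116 cells, plated overnight at 37 C, exposed to compounds 2 hr at 37 C; luminogenic HDAC-Glo substrate then added 30 min at room temperature. Luminescence reports relative endogenous class I/II HDAC activity.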

A short description of assay [6]: qHTS assay to identify small molecule HDAC inhibitors - cell viability counter screen (AID 1259365). Further: series mostly up to about 92 µM; nearly all actives have a fitted effect of over 50% in size. The method in brief: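 CellTiter-Glo luminescence (30 min, room temperature) reported viability after a 2 h compound exposure at 37 C. Cells: wild-type HCT-116, 1,500 per well, seeded the night before.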
Assay [7] is described as follows: qHTS assay to identify small molecule agonists of the sonic hedgehog signaling (Shh) pathway - cell viability counter screen (AID 1259366). Further: nearly all actives have a fitted effect of over 50% in size. In outline:
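Cytotoxicity counter screen: CellTiter-Fluor reagent added after 23 h compound exposure, then 1 h at 37C and fluorescence read. Cells were 3T3 Gli1-Luc, seeded 2,000 per well and dosed 4 h post-plating.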

Assay [8] is described as follows: qHTS assay to identify small molecule antagonists of the sonic hedgehog signaling (Shh) pathway - cell viability counter screen (AID 1259367). Further: nearly all actives have a fitted effect of over 55% in size. In outline:
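Seed 3T3 Gli1-Luc cells at 2,000 per well; incubate 4 hr; add compound in DMSO, then conditioned medium; incubate at 37C with 5% CO2; add CellTiter-Fluor after 23 hr; read fluorescence 1 hr later.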

The nature of assay [9]: qHTS assay to identify small molecule agonists of the sonic hedgehog signaling (Shh) pathway (AID 1259368; calls by dose curve;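 further: NIH/3T3-derived 3T3Gli1-Luc cells carrying a stable Gli1-driven firefly luciferase reporter; series mostly up to about 92 µM; nearly all actives have a fitted effect of over 15% in size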). In outline: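 NIH/3T3-derived 3T3Gli1-Luc cells with stably integrated Gli1-driven firefly luciferase, 2,000 cells/well, compounds added after 4 hr. Incubated 24 hr at 37C, 5% CO2; luminescence read after 30 min with luciferase reagent at room temperature.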

Structures are written as SMILES. Values without a mark were called inactive. Results filed as inconclusive are left out. The source made the active and inactive calls. Unless noted, the call rests on the fitted dose curve; in most records, active means well fitted curve in the direction sought with a large enough effect in the repeat runs; inconclusive means weak or mixed curves; inactive means no such curve, though single readings can be large; an effect the other way counts as inactive or inconclusive.
On the % scale 0 is the no-effect control and ±100 the full control effect.

`CCOC(=O)c1cccnc1`: the Potency entry in assay [1], in assay [2], in assay [3], in assay [4], in assay [5] and in [6] was “inactive” throughout. Moreover, the Potency entry in assay [7] and in assay [8] was “inactive” each time. For the same compound, the compound was classed as inactive in assay [9].

As for `Nc1cccc(S(=O)(=O)c2cccc(N)c2)c1`, the Potency result in [1], in assay [2], in assay [3], in assay [5], in assay [6] and in assay [7] was “inactive” each time. In addition, the Potency result in assay [8] was “inactive”. Moreover, the compound was called inactive in assay [9].

Consider `CN1Cc2cc(C(=O)N3CCC(C4CCNCC4)CC3)ccc2NC(CC(=O)O)C1=O` (centres undefined), for which the Potency result in [1], in [2], in assay [3], in assay [5], in assay [6] and in [7] was “inactive” each time. Besides, in [8], the Potency result was “inactive”. The call in assay [9] was inactive.

For `CN(C)CCN(Cc1ccccc1)c1ccccn1`, the Potency entry in assay [1], in [2], in [3], in [4], in assay [5] and in assay [6] was “inactive” in each case. For the same compound, the Potency entry in assay [7] and in assay [8] was “inactive” throughout. The compound was called inactive in assay [9].

For `CC1OC(=O)C(C)OC1=O` (centres undefined), the Potency entry in assay [1], in [2], in [3], in assay [5], in [6] and in assay [7] was “inactive” throughout. Moreover, in assay [8], the Potency entry is “inactive”. Besides, the call in assay [9] was inactive.

In the case of `CCC(CC)Nc1ccc(C)c(C)c1`, the Potency entry in [1], in assay [2], in assay [3], in assay [5], in assay [6] and in assay [7] was “inactive” in each case. Besides, the Potency entry in assay [8] is “inactive”. In addition, the call in assay [9] was inactive.

With `CCCCC(=O)OCC(=O)[C@H]1[C@H](C)C[C@H]2[C@@H]3C[C@H](F)C4=CC(=O)C=C[C@]4(C)[C@@]3(F)[C@@H](O)C[C@@]21C`, the Potency result in [1], in [2], in [3], in [5], in [6] and in assay [7] was “inactive” throughout. In addition, in [8], the Potency entry was “inactive”. For the same compound, the PLD induction in [4] is -1.62% [at 7.66 µM]. In assay [9], the compound was called inactive.

In the case of `CCO[Si](CCCCl)(OCC)OCC`, the Potency result in assay [1], in assay [2], in [3], in assay [5], in [6] and in assay [7] was “inactive” throughout. Also, the Potency result in assay [8] was “inactive”. Also, the compound was classed as inactive in [9].

Take `COc1ccc(C(=O)N2CCN(CC(=O)N3CCOCC3)CC2)cc1`: the Potency result in assay [1], in [2], in assay [3], in assay [4], in assay [5] and in assay [6] was “inactive” throughout. Moreover, the Potency entry in assay [7] and in assay [8] was “inactive” each time. The compound was called inactive in assay [9].

In the case of `O=C1C(O)=C(O)C(=O)C(O)=C1O`, the Potency result in [1], in assay [2], in assay [3], in assay [4], in [5] and in assay [6] was “inactive” throughout. Further, the Potency entry in [7] and in assay [8] was “inactive” each time. Also, the result in [9] was inactive.

Take `C[C@H](CCC(=O)O)[C@H]1CC[C@H]2[C@@H]3CC[C@@H]4C[C@H](O)CC[C@]4(C)[C@H]3C[C@H](O)[C@]12C`: the Potency entry in assay [1], in assay [2], in assay [3], in assay [4], in [5] and in assay [6] was “inactive” throughout. In assay [9], the outcome was inactive.

As to `COc1ccnc(CS(=O)c2nc3ccc(OC(F)F)cc3[nH]2)c1OC` (centres undefined), the Potency result in [1], in assay [2], in assay [3], in [4], in [5] and in [6] was “inactive” in each case. The Potency entry in assay [7] and in [8] was “inactive” in each case. Further, the outcome in [9] was inactive.

Consider `CC(=O)c1cccc([N+](=O)[O-])c1`, for which the Potency entry in [1], in assay [2], in [3], in assay [5], in assay [6] and in [7] was “inactive” each time. Besides, the Potency result in assay [8] was “inactive”. The compound was classed as inactive in assay [9].

Regarding `O=C1CCC(=O)O1`, the Potency entry in assay [1], in assay [2], in assay [3], in [5], in [6] and in [7] was “inactive” each time. Also, the Potency result in assay [8] is “inactive”. Further, the compound was called inactive in assay [9].

Regarding `c1cc(CCCc2ccncc2)ccn1`, the Potency result in assay [1], in [2], in assay [3], in assay [5], in [6] and in [7] was “inactive” throughout. Also, in assay [8], the Potency result was “inactive”. In addition, in [9], the outcome was inactive.

`c1ccc(C(O[C@H]2CCCN(CCc3ccc4c(c3)OCO4)C2)c2ccccc2)cc1`: the Potency result in [1], in [2], in assay [3], in [5], in [6] and in [7] was “inactive” throughout. In assay [8], the Potency entry was “inactive”. Moreover, the result in assay [9] was inactive.

On to `CCCCNc1ccc(C(=O)OCCOCCOCCOCCOCCOCCOCCOCCOCCOC)cc1`, for which the Potency entry in [1], in assay [2], in assay [4], in assay [5], in assay [6] and in [7] was “inactive” each time. In addition, in [3], the Potency was 8.41 µM (active). Also, the compound was called inactive in assay [9].

For the compound `c1ccc(CNCCNCc2ccccc2)cc1`, the Potency result in assay [1], in assay [2], in assay [3], in assay [4], in [5] and in [6] was “inactive” throughout. In addition, the Potency result in [8] was “inactive”. Moreover, the result in [9] was inactive.

With `Cc1ncc(CO)c(C=O)c1O`, the Potency result in assay [1], in assay [2], in assay [3], in [4], in assay [5] and in [6] was “inactive” each time. The Potency result in assay [7] and in assay [8] was “inactive” throughout. Moreover, the outcome in [9] was inactive.

Regarding `C[N+]1(C)CCC(OC(=O)C(O)(c2ccccc2)C2CCCC2)C1` (centres undefined), the Potency result in assay [1], in assay [2], in [3], in [4], in [5] and in assay [6] was “inactive” each time. For the same compound, the Potency result in [8] was “inactive”. The call in assay [9] was inactive.

For the compound `CCc1c(C(=O)NN2CCCCC2)nn(-c2ccc(Cl)cc2Cl)c1-c1ccc(Br)cc1`, the Potency result in assay [1], in assay [2], in assay [3], in [5], in assay [6] and in assay [7] was “inactive” in each case. For the same compound, the Potency result in [8] was “inactive”. Also, the compound was called inactive in assay [9].

Take `O=C(O)c1ccco1`: the Potency result in assay [1], in assay [2], in [3], in [5], in [6] and in assay [7] was “inactive” each time. In [8], the Potency entry is “inactive”. Also, in [9], the outcome was inactive.

As to `O=C(OCCCCCCOC(=O)c1ccccc1)c1ccccc1`, the Potency entry in assay [1], in assay [2], in [3], in assay [5], in assay [6] and in assay [7] was “inactive” each time. Besides, the result in [9] was inactive.

As for `CCOc1ccc(O)cc1`, the Potency entry in [1], in assay [2], in [3], in assay [5], in assay [6] and in assay [7] was “inactive” each time. Further, the Potency result in assay [8] was “inactive”. Moreover, the compound was called inactive in [9].

Turning to `NC(=O)C(c1ccccc1)(c1ccccc1)[C@@H]1CCN(CCc2ccc3c(c2)CCO3)C1`, the Potency entry in [1], in assay [2], in assay [3], in assay [5], in assay [6] and in [8] was “inactive” in each case. In addition, the outcome in assay [9] was inactive.
